In the library only some 9.3% were active in any assay of this set; here they are far more common.
NPC1 prom act: activates the NPC1 promoter; Huh7 NPC1 promoter luciferase reporter, 24 h; Potency, µM (highest dose often 9.22 µM), without a hit: at the highest dose activation, actives largely listed as activators; 2.4% of 320,000 active; further: % of control where 0% means no effect; nearly all actives have a fitted effect of over 60% in size
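Luminescence from an NPC1 promoter-driven luciferase reporter in stably transfected Huh7 cells was measured after 24 h compound treatment at 37 °C, followed by 10 min ambient incubation with luciferase detection reagent.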
SMN2 splice up: enhancers of SMN2 splice variant expression; HEK293 SMN2-luciferase splicing reporter, luminescence, 30-36 h; Potency, µM (series often up to 46.1 µM), without a hit: at the highest dose activity change, positive = activation, usual class: activators; AID 1458; 2.8% of 210,000 active; further: % of control where 0% means no effect; nearly all actives have a fitted effect of over 55% in size
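HEK293 cells carry an SMN2 […]–luciferase reporter in which exon 7 inclusion puts luciferase in frame. Cells were plated 10-12 h before compound addition, then incubated 30-36 h at 37C. ONE-Glo luminescence was read; sodium butyrate at 4.5 mM final served as control.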
ELG1 DNA repair: inhibitors of ELG1-dependent DNA repair in HEK293T cells; Potency, µM (highest dose often 46.1 µM), without a hit: at the top dose activity change, negative = inhibition, usual class: inhibitors; HEK293T ELG1-luciferase reporter, luminescence, 16 h; DNA damage induced by 5-fluorouridine; AID 504467; 2.3% of 330,000 active; further: on the % scale 0 is the no-effect control and ±100 the full control effect; nearly all actives have a fitted effect of over 55% in size
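Overnight (16 hr) co-exposure of 2,000 cells/well to 5-fluorouridine and compound at 37 °C preceded detection. Luciferase was quantified via ONE-Glo luminescence; loss of signal denotes inhibition.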
FLuc modulator: inhibits or activates purified firefly luciferase, miR-21 counter-screen | P08659 | purified FLuc, Km substrates, luminescence inhibition | Potency, µM (doses to about 57.5 µM), inactives show at the top dose activity change, negative = inhibition, usual class: inhibitors | 6.9% of 360,000 active | AID 588342;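 further: plate controls were vehicle for no effect and reference inhibitor for full effect; nearly all actives have a fitted effect of over 55% in size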
Target sequence (P08659 whole entry, looked up): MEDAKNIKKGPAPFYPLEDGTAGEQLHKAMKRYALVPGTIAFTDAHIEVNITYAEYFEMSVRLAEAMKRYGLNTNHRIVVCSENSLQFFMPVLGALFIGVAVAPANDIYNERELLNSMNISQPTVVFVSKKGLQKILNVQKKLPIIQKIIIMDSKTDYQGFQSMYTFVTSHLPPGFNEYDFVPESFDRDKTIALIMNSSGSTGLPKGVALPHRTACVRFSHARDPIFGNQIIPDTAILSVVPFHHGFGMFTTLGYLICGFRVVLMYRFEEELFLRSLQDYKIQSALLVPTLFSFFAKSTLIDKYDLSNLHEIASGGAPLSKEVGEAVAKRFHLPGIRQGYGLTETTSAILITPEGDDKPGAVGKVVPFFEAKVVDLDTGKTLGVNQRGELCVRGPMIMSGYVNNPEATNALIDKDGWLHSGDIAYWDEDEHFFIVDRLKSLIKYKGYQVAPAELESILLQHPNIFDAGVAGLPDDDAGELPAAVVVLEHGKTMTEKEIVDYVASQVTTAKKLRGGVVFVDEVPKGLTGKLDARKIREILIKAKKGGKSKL
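Purified P. pyralis luciferase, 10 nM final, with Km-level 10 uM D-luciferin and 10 uM ATP in 50 mM Tris acetate pH 7.5, 10 mM Mg acetate, 0.01% Tween-20, 0.05% BSA; 6-point qHTS titration about 60 µM downward; luminescence read.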
Rab9 prom act: activators of Rab9 promoter. Huh7 Rab9 promoter-luciferase reporter, luminescence, 24 h. Potency, µM (titrated, usually from 9.22 µM), for inactives: at the top dose activation, negative = inhibition, actives largely listed as activators. 2.8% of 320,000 active. AID 485297; further: % of control where 0% means no effect; nearly all actives have a fitted effect of over 60% in size
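Promoter activation is measured as luciferase luminescence in Huh7 cells stably transfected with a Rab9 promoter–luciferase construct, following 24 h compound exposure at 37 °C and 10 min reagent incubation at ambient temperature.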
ELG1 genotoxic: genotoxicity induction in ELG1-luciferase HEK293T cells | 1.3% of 330,000 active | Potency, µM (doses to about 46 µM), inactives show at the highest dose activity change, positive = activation, hits mostly activators | HEK293T ELG1-luciferase reporter, luminescence, 16 h; further: % of control where 0% means no effect; nearly all actives have a fitted effect of over 60% in size
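Genotoxicity was scored as increased ELG1-luciferase reporter signal, measured by ONE-Glo luminescence (30 min, room temperature). Compound or vehicle exposure of the HEK293T reporter cells lasted 16 hr at 37°C.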
Active calls of the source: *; ? = inconclusive; . = no result shown; [ ] = dose if it differs, or a comment. The call rests on the fitted dose curve; in most records, active means well fitted curve in the direction sought with a large enough effect; inconclusive means small, poorly fitted or top-dose-only effect, or another doubt; inactive means no such curve, though single readings can be large; an effect the other way counts as inactive or inconclusive. Potency means the concentration at half of the fitted maximal effect.

SMILES	NPC1 prom act	SMN2 splice up	ELG1 DNA repair	FLuc modulator	Rab9 prom act	ELG1 genotoxic
COc1ccc(Nc2sc(C(=O)Nc3cccc(Cl)c3)c(N)c2C(=O)Nc2ccccc2OC)cc1	-3%	-58%	-17%	4%	-7%	3%
O=c1c2ccccc2nc(COc2ccccc2)n1/N=C/c1ccc(O)c(O)c1	-6%	.	?	27µM*	-20%	-6%
C/C(CC(=O)Nc1ccc([N+](=O)[O-])cc1)=N\NC(=O)c1ccccc1O	2%	.	-1%	12µM*	-2%	-1%
CCCCCn1c(CN2CCN(Cc3ccccc3)CC2)nc2c1c(=O)n(C)c(=O)n2C	-3%	-14%	21µM*	2%	1%	-7%
O=C(O)COc1ccccc1/C=N/NC(=O)c1ccc2c(c1)OCCO2	0%	.	23%	1.5µM*	0%	3%
CC(C)(C)c1nc(SCC(=O)Nc2nc3c(s2)CCCC3)c2ccccc2n1	-3%	3.2µM*	3%	2%	17%	-6%
COc1ccc(N2C(=O)c3ccccc3NC23CCCCC3)cc1	2.8µM*	13µM*	?	11µM*	2.5µM*	?
COc1ccc(-c2nc(Cn3c(SCc4ccccc4F)nc4ccncc43)c(C)o2)cc1	4%	-13%	1%	-14%	12%	?
Cc1nn(Cc2ccc(F)cc2)c2sc(C(=O)Nc3ccc(N4CCOCC4)cc3N3CCOCC3)cc12	-1%	9%	18µM*	-7%	-3%	-11%
Cc1nc2cc(-c3cccc(F)c3)nn2c(N2CCN(C(=O)c3ccco3)CC2)c1C	4%	13%	16µM*	17µM*	-1%	?
NC(=O)c1c(NC(=O)CN2CCN(S(=O)(=O)c3ccccc3)CC2)sc2c1CCC2	-5%	.	?	1%	-7%	-10%
CN(C(=O)c1ccccc1C(=O)OCC(=O)c1ccc(F)cc1)c1ccccc1	1%	.	-1%	?	-5%	-1%
Nc1ccc(S(=O)(=O)NC2=NCCCCC2)cc1	0%	.	18%	0%	-2%	2%
O=C(COC(=O)c1cccs1)c1ccc2ccccc2c1	?	-20%	?	1.7µM*	28%	?
COc1ccc(NC(=O)Nc2ccccc2SC)cc1OC	22%	.	?	19µM*	?	14%
CC(=O)N1CCN(C(=O)CSc2nnc(C)n2-c2ccccc2)CC1	-3%	.	12%	2%	-2%	0%
NC(=O)[C@H]1CC2(CC(c3cccc(NC(=O)COc4ccc(Cl)cc4)c3)=NO2)CN1C(=O)C(c1ccccc1)c1ccccc1 (stereo not given in full)	-8%	.	?	?	-15%	-9%
Cc1ccc2nc(NC(=O)CN3C(=O)NC4(CCCCC4)C3=O)sc2c1	1%	.	?	5.4µM*	12%	-2%
CN(C)c1ccc(/C=C2\N=C(C(C)(C)C)OC2=O)cc1	1%	.	6%	1.5µM*	-4%	0%
COc1ccccc1CCNC(=O)C(=O)c1cn(CC(=O)N2CCOCC2)c2ccccc12	15%	.	?	24µM*	18%	10%
CCOc1ccc(-c2noc(CSc3nnc(Cc4ccccc4)n3-c3cccc(C)c3)n2)cc1	.	-63%	.	-22%	.	.
COc1cccc(N/C(=N/C(=S)Nc2ccc(C)cc2C)Nc2nc(C)cc(C)n2)c1	1%	.	26µM*	-6%	-9%	0%
O=C1NC(=O)/C(=C\c2ccc(Cl)nc2)S1	?	.	?	15µM*	?	?
O=C(c1ccc(Cl)c([N+](=O)[O-])c1)N(Cc1ccccc1)C1CCS(=O)(=O)C1 (stereo not given)	-7%	?	4%	-2%	0%	3%
CCOc1ccc(NC(=O)Nc2ccccc2C(N)=O)cc1	8%	6%	21%	1.2µM*	0%	2%
SMILES	NPC1 prom act	SMN2 splice up	ELG1 DNA repair	FLuc modulator	Rab9 prom act	ELG1 genotoxic
CC(=O)Nc1cccc(NC(=O)c2cccc(S(=O)(=O)N3CCN(Cc4ccccc4)CC3)c2)c1	0%	.	?	5%	-1%	-7%
CCc1cc(C(=O)NNC(=O)CCN2CCN(c3ccccc3)CC2)sc1C	0%	.	0%	5%	-4%[1.84 µM]	3%
COCc1[nH]nc2c1C(c1cc(OC)c(O)c(OC)c1)C(C#N)=C(N)O2 (stereo not given)	3%	-19%	18µM*	-5%	12%	2%
CC(C)C(=O)N1CCN(c2ccccc2NC(=O)COc2ccccc2)CC1	1%	.	?	0%	-7%	-11%
COc1cc2c(cc1OC)C(c1ccc(-c3ccc(Cl)c(Cl)c3)o1)=NCC2	-1%	-62%	15µM*	15µM*	-8%	-16%
C[C@H](NC(=O)c1nc[nH]c1C(=O)N[C@H](C)c1ccccc1)C(=O)OC(C)(C)C	0%	.	?	4%	6%	-2%
Cn1c2ccccc2c2cc(C(=O)O)ccc21	-1%	6%	5%	3%	-6%	-1%
CCCCCSc1nnc2c(n1)OC(c1cccn1C)N(C(C)=O)c1ccccc1-2 (stereo not given)	-2%	-8%	0%	-12%	0%	-3%
O=S(=O)(c1cccc(-c2nnc(SCc3nc4ccccc4s3)o2)c1)N1CCOCC1	?	0%	?	19µM*	?	6%
COc1ccc2nc(N(Cc3cccnc3)C(=O)COc3ccccc3)sc2c1	.	.	.	-11%	.	.
O=c1nc2c(-c3ccccc3F)n[nH]n2c2ccccc12	?	22µM*	?	13µM*	4µM*	?
COc1ccc(C(=O)N/N=C/c2ccccn2)cc1OC	-1%	.	-26%	-6%	9%	-1%
O=C(Nc1ccc(Cl)cc1)Nc1ccc2c(c1)OCO2	1.1µM*	.	?	2.1µM*	1.8µM*	4.1µM*
CN(C)c1ccc(NC(=O)c2sc(SCC(=O)Nc3nccs3)nc2N)cc1	25%	69%	?	1.9µM*	?	?
CC(C)(C)C(=O)OCc1nc(-c2ccc(C(F)(F)F)cc2)cs1	-4%	.	-15%	15µM*	0%	4%
CC1CCc2nc3ccccc3c(C(=O)OCC(=O)N3CCc4ccccc43)c2C1 (stereo not given)	0%	2%	18µM*	4.8µM*	-1%	-11%
CC(C)COC(=S)Nc1ccccc1	0%	-9%	?	17µM*	2%	?
COc1ccc(N2CCN(c3csc4ccc(Cl)cc4c3=O)CC2)cc1	.	.	.	-20%	.	.
O=C(NC(=S)Nc1nc(-c2ccccc2)cs1)c1ccco1	5%	-5%	-14%	?	-1%	-3%
COc1ccc(-c2nc(CSCC(=O)NC3CCCc4ccccc43)c(C)o2)cc1OC (stereo not given)	-1%	-8%	16µM*	-1%	-10%	-12%
Cc1ccc(C(=O)Nc2cccnc2)cc1S(=O)(=O)N1CCOCC1	-3%	-23%	0%	0%	-4%	-1%
COc1ccc(C)cc1NC(=O)Nc1ccccc1	2%	-10%	7%	?	10%	-7%

Screens (PubChem BioAssay)
